Laboratory results published in PubChem BioAssay (NCI).
About 83,000 compounds went through this panel and 20% of them were active in at least one assay; those are over-represented in the sample as a whole.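 Assay: single dose, 48 h. Readout: percent growth (0 = no net growth; negative = cell death). Active: <10.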 A number with no mark means an inactive call. Active and inactive are the calls of the source.

These compounds were tested on MCF7 breast (assay: NCI-60 one-dose screen, 48 h (100 = growth as untreated, 0 = no growth, -100 = all killed)). Details: 10 µM unless noted.
Experimental: Growth inhibition of the MCF7 human tumor cell line is measured as a screen for anti-cancer activity. Cells are grown in 96 well plates and exposed to the test compound for 48 hours. Compounds are tested at a single concentration, which is 10^-5 M for most compounds. The reported endpoint is percent growth (GI% or GIPRCNT), where numbers from 0 - 100% represent growth inhibition, and numbers from -100% - 0 represent cell death. For example, a value of 40 represents 60% growth inhibition. A value of 0 means no net growth occurred over the course of the experiment. A value of -40 indicates 40% of cells at the beginning of the experiment died by the end of the experiment. A value of -100 means all cells are dead at the end of the experiment.
NCI-60 Human Tumor Cell Lines Screen was performed using the standard one-dose NCI protocol, which is described in more detail at https://dtp.cancer.gov/discovery_development/nci-60/default.htm.
Compounds with GIPRCNT values below 10 were considered active. Activity score was based on GIPRCNT using the following formula: […]
Score is 0 for GIPRCNT values of 100 or above, 50 for GIPRCNT values of 0, and 100 for GIPRCNT values of -100.

Point of comparison: `Nc1ccc(Cl)cc1`, growth 98.2%. Against it:
- O=[N+]([O-])CC(c1ccccc1Cl)c1c(-c2ccccc2)[nH]c2ccccc12 (stereo not given) — lower, 21.8%
- COc1ccc(/C=C\c2cc(OC)c(OC)c(OC)c2)cc1OCC(=O)Nc1nc2ccc(OC(F)(F)F)cc2s1 — lower, 24.3%
- O=C(CC1(O)C(=O)Nc2ccccc21)c1ccc(C(=O)NCC2CCC3(CC2)OOC2(CCCCC2)OO3)cc1 (stereo not given) — lower, 62.9%
- O=Cc1cn(Cc2ccc(Cl)cc2)c2ccccc12 — lower, 55.5%
- CC1[C@H](C)OC(=O)CC(O)CC(O)CC(O)CCC(O)C(O)C[C@]2(O)CC(O)C(C(=O)O)C(CC(OC3O[C@H](C)[C@@H](O)[C@H](N)[C@@H]3O)/C=C/C=C/C=C/C=C/CC/C=C/C=C/[C@H](C)[C@H]1O)O2 (stereo not given in full) — higher, 104%
- CCCOC(=O)N[C@H]1CCc2c(Br)c(OC)c(OC)c(OC)c2-c2ccc(SC)c(=O)cc21 — lower, 10%
- COc1cc2c(c(OC)c1OC)-c1ccc([O-])c(=O)cc1[C@@H](NC(C)=O)CC2.COc1cc2c(c(OC)c1OC)-c1ccc([O-])c(=O)cc1[C@@H](NC(C)=O)CC2.[Cu+2] — lower, 11%
- CC(=O)OCc1cc[c]([Hg][Cl])o1 — lower, 20.2%
- COC(=O)[C@@]1(C)CC[C@]2(C)CC[C@]3(C)C4=CC(=O)c5c(cc(O)c(O)c5C)[C@]4(C)CC[C@@]3(C)[C@@H]2C1 — lower, 41.9%
- CC(C)COC(C[N+](=O)[O-])C(Cl)(Cl)Cl (stereo not given) — higher, 98.8%
- CCOP1(=O)CC(C)=C(Cl)C(P(=O)(OCC)OCC)C1 (stereo not given) — higher, 99.7%
- COc1cccc(C=NC(Cc2cnc[nH]2)C(=O)O)c1O (stereo not given) — lower, 93.4%
- C/C(=C\c1ccn(-c2ccc(N)c(F)c2)n1)[C@@H]1C[C@@H]2O[C@]2(C)CCC[C@H](C)[C@H](O)[C@@H](C)C(=O)C(C)(C)[C@@H](O)CC(=O)O1 — lower, 16.3%
- C/C=C(\C)C(=O)O[C@@H]1C(O)[C@H]2OC(COC(=O)CCC(=O)CCCCCC[C@H](CCCCC)O[C@@H]3OC(C)[C@H](OC(C)=O)C(O)[C@H]3O2)[C@H]1OC(=O)/C=C/c1ccccc1 (stereo not given in full) — lower, 17.6%
- COc1cc(/C=C\c2cc(OC)c(OC)c(OC)c2)cc(N/C=C\C(=O)c2cc(OC)c(OC)c(OC)c2)c1OC — lower, 15.1%
- NC1CC2CCCCC2CC1(O)c1ccccc1 (stereo not given) — lower, 96.1%
- COc1ccc(C(=O)c2cc(OC)c(OC)c(OC)c2)cc1OC(C)=O — lower, 15.7%
- N#C[Se]CCN1C(=O)c2ccccc2C1=O — lower, 25.4%
- COc1cc2c(=O)n(C3CCCCCCC3)c3c4cc[nH]c4ncc3c2cc1OC — lower, 39.1%
- N/C(=N\N=C\c1ccc(-c2ccccc2)cc1)N[N+](=O)[O-] — lower, 13.6%
- O=C(c1cccc(O)c1O)c1cn(Cc2ccc(F)cc2)c2cccc(O)c12 — lower, 26.9%
- Cc1ccc(N2COOC3(OOC2)C2CC4CC(C2)CC3C4)cc1 — lower, 77.6%
- c1cnc2[nH]cc(-c3csc(-c4cn(CCCCN5CCOCC5)c5ccccc45)n3)c2c1 — lower, 25.1%
- CC(=O)Nc1ccc(NC(=O)c2ccc([As](O)O)cc2)cc1 — lower, 85%
- O=P(N1CC1)(N1CC1)N1CCc2ccccc21 — lower, 86.5%
- CC(CO)NC1CCCCC1 (stereo not given) — higher, 109%
- CC1(C)CN1P(=O)(N1CC1(C)C)N1CC1(C)C (stereo not given) — lower, 92.8%
- N#CC1(c2ccccc2)CCN(Cc2ccccc2)CC1 — higher, 110%
- Cn1cc(C2=C(c3cn(C4CCN(Cc5ccccn5)CC4)c4ccccc34)C(=O)NC2=O)c2ccccc21 — lower, 76.1%
- COC(=O)[C@@H](C)C[C@H](Cc1ccccc1)NC(=O)c1csc([C@@H](C[C@H](C(C)C)N(C)C(=O)[C@@H](NC(=O)C23CC(NC(C)=O)(C2)C3)C2CC2)OC(C)=O)n1 — lower, 18.9%
- CCC(=O)Nc1ccc(Cl)c(Cl)c1 — lower, 93.1%
- CC1(C)C(C(=O)c2cn(CCCCF)c3ccccc23)C1(C)C — lower, 89%
- CC(C)OC(=O)[C@H](C)NP(=O)(Oc1ccccc1)C1CCCN(O)C1=O (stereo not given in full) — lower, 94.5%
- COc1cc([C@@H]2c3cc4c(cc3[C@H](OC(C)=O)[C@H]3COC(=O)[C@H]23)OCO4)cc(OC)c1OC — lower, 14.9%

In the case of `[Cl][Hg][c]1cc[c]([Hg][Cl])o1`, the growth is reported as -18.6% (active).
`O=C(CCCCCNC1=CC(=O)c2ccccc2C1=O)NCCC[Te]c1ccccc1` was tested, and the growth was 4.88% (active).
For `CCCCCCCCCCCCCC[P+](CCCCCC)(CCCCCC)CCCCCC`, the growth was -51.8% (active).
`C[C@]12CC[C@H]3[C@@H](CC[C@]4(O)C[C@@H](O[C@@H]5O[C@H](CO)[C@@H](O[C@@H]6OC[C@@H](O)[C@H](O)[C@H]6O)[C@H](O)[C@H]5O)CC[C@]34C=O)[C@@]1(O)CC[C@@H]2C1=CC(=O)OC1` was tested, and the growth was 3.61% (active).
With `COc1cc(C=C2c3ccccc3C(=O)c3ccccc32)ccc1OCCCCOc1cc2c(cc1OC)C(=O)N1CCCC1C=N2` (stereo not given) the growth was -77.1% (active).
